Measurements taken from the supplement of paper PMC3656093.
± gives the standard deviation of the averaged measurements. Over roughly 1,900 compounds, “CD40L-induced NF-kB luciferase activity, plate-corrected, relative to DMSO (0) and IKK inhibitor VII (-100) controls” has its median near 0.032; the lowest 2% begin near -26. The list comes from a sample in which the lowest values are over-represented; it also holds similar structures and randomly drawn compounds.

Test system: BL2-NFkB-Luc
Test: CD40L-induced NF-kB luciferase activity, plate-corrected, relative to DMSO (0) and IKK inhibitor VII (-100) controls (% normalized activity); higher = more NF-kB reporter activity (less inhibition)
Conditions: 9.4 µM; stimulus: tCD40L 64 ng/ml; 4.5 h
Description: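 BL2 B cells with a stable NF-kB response-element luciferase reporter (BL2-NFkB-Luc), 384-well. Cells were pre-incubated with compound at 9.4 uM for 1 h at 37 C, then stimulated with 64 ng/ml trimerized CD40L for 4.5 h; luciferase was read with Steady-Glo. Signal was normalised per plate in Genedata (median DMSO neutral control = 0, median IKK inhibitor VII at 50 uM = -100) with Assay Median plate-pattern correction; duplicate plates.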

Q: With `O=C(CC1SC(=O)NC1=O)Nc1ccc(Cl)cc1` (stereo not given) as the molecule, how does the “CD40L-induced NF-kB luciferase activity” value read?
A: The value was 2.93 ± 5.1.

Q: For `COC(=O)C1=C(C)N(C)C(=S)NC1c1ccc(Cl)cc1` (stereo not given), which “CD40L-induced NF-kB luciferase activity” value is on record?
A: The value was -1.51 ± 7.8.

Q: For `C[C@@H]1C[C@H]2[C@@H]3C[C@H](F)C4=CC(=O)C=C[C@]4(C)[C@@]3(F)[C@@H](O)C[C@]2(C)[C@@]1(O)C(=O)CO`, which “CD40L-induced NF-kB luciferase activity” value is on record?
A: The value was -27.2 ± 0.89.

Q: Which “CD40L-induced NF-kB luciferase activity” value does the source give for `O=C(NCCC(c1ccccc1)c1ccco1)c1cccs1` (stereo not given) here?
A: The value was 24.9 ± 2.2.

Q: For `COc1cc(NC(=O)COc2ccccc2)c(OC)cc1NC(C)=O`, which “CD40L-induced NF-kB luciferase activity” value is on record?
A: Its value is 2.35 ± 11.

Q: `COc1ccc(O)c(C(=O)/C=C/c2cc3ccccc3o2)c1` was tested. Which “CD40L-induced NF-kB luciferase activity” value did it give?
A: The value was 83.3 ± 3.2.

Q: How did the “CD40L-induced NF-kB luciferase activity” value turn out when `COc1cc2oc(-c3ccc(O)cc3)cc(=O)c2c(OC)c1O` was run?
A: The value was 2.41 ± 4.4.

Q: `C/C=C/c1ccc(OCCCCN2CC(C)CC(C)C2)c(OC)c1` (stereo not given) was tested. Which “CD40L-induced NF-kB luciferase activity” value did it give?
A: The value was 1.73 ± 0.88.

Q: Which “CD40L-induced NF-kB luciferase activity” value does the source give for `CC(/C=C1\SC(=O)N(CCCC(=O)O)C1=O)=C\c1ccccc1` here?
A: The value was -84.08 ± 0.44.

Q: Which “CD40L-induced NF-kB luciferase activity” value does the source give for `CC(C)OC(=O)c1ccc(NC(=O)c2cncc(Br)c2)cc1` here?
A: The value was 4.22 ± 5.

Q: Which “CD40L-induced NF-kB luciferase activity” value does the source give for `O=C(O)[C@@H](O)c1ccccc1` here?
A: The value was -1.47 ± 0.027.

Q: `CCCCC(=O)O[C@]1(C(=O)CO)CC[C@H]2[C@@H]3CCC4=CC(=O)CC[C@]4(C)[C@H]3[C@@H](O)C[C@@]21C` was tested. Which “CD40L-induced NF-kB luciferase activity” value did it give?
A: Its value is -43.1 ± 20.

Q: How did the “CD40L-induced NF-kB luciferase activity” value turn out when `CCOc1cc(C=O)ccc1OCCSc1ccc(C)cc1` was run?
A: The value was 8.64 ± 2.

Q: How did the “CD40L-induced NF-kB luciferase activity” value turn out when `N/C(=N\OC(=O)c1cccc(Br)c1)c1ccncc1` was run?
A: The value was 2.67 ± 0.79.

Q: For `COc1ccc2c(c1)[nH]c1c(=O)n(Cc3ccccn3)cnc12`, which “CD40L-induced NF-kB luciferase activity” value is on record?
A: Its value is -0.0285 ± 6.5.

Q: `O=C(COc1ccc(F)cc1)OCCN1CCOCC1` was tested. Which “CD40L-induced NF-kB luciferase activity” value did it give?
A: Its value is 0.903 ± 1.5.

Q: Which “CD40L-induced NF-kB luciferase activity” value does the source give for `C=C(C)c1nc2cc(OC)c(OC)cc2c(=O)o1` here?
A: Its value is -30.6 ± 9.3.

Q: With `CC(=O)OCC(=O)C1=CCC2C3CCC4=CC(=O)C=CC4(C)C3(F)C(OC(C)=O)CC12C` (stereo not given) as the molecule, how does the “CD40L-induced NF-kB luciferase activity” value read?
A: The value was -4.87 ± 4.6.

Q: With `COc1ccc(C2C(=O)c3ccccc3C2=O)cc1` as the molecule, how does the “CD40L-induced NF-kB luciferase activity” value read?
A: The value was 0.868 ± 0.29.

Q: For `CC(=O)[C@@]1(O)CC[C@H]2[C@@H]3CCC4=CC(=O)CC[C@]4(C)[C@H]3[C@@H](O)C[C@@]21C`, which “CD40L-induced NF-kB luciferase activity” value is on record?
A: Its value is -12.9 ± 3.2.

Q: With `O=C(/C=C/c1ccc(F)cc1)N1CC[C@@]2(O)CCCC[C@H]2C1` as the molecule, how does the “CD40L-induced NF-kB luciferase activity” value read?
A: The value was -1.13 ± 0.88.

Q: How did the “CD40L-induced NF-kB luciferase activity” value turn out when `CCCCC[C@H](O)/C=C/[C@@H]1[C@@H](C/C=C\CCCC(=O)OC)[C@@H](O)C[C@H]1O` was run?
A: Its value is -2.47 ± 3.2.

Q: How did the “CD40L-induced NF-kB luciferase activity” value turn out when `CCN(CC)C1=C(Cl)C(=O)C(Cl)C12OCCO2` (stereo not given) was run?
A: The value was -4.69 ± 4.8.

Q: For `COc1cccc(NC(=O)C2CC(=O)OC23CCOC(C)(C)C3)c1` (stereo not given), which “CD40L-induced NF-kB luciferase activity” value is on record?
A: Its value is 4.32 ± 4.7.

Q: For `COc1cc(C=NCC2OCCc3ccccc32)cc(OC)c1` (stereo not given), which “CD40L-induced NF-kB luciferase activity” value is on record?
A: Its value is -1.7 ± 1.9.

Q: How did the “CD40L-induced NF-kB luciferase activity” value turn out when `CC[C@]1(O)C[C@@H]2CN(CCc3c([nH]c4ccccc34)[C@@](C(=O)OC)(c3cc4c(cc3OC)N(C=O)[C@H]3[C@@](O)(C(=O)OC)[C@H](OC(C)=O)[C@]5(CC)C=CCN6CC[C@]43[C@@H]65)C2)C1` was run?
A: The value was -50.4 ± 4.8.

Q: Which “CD40L-induced NF-kB luciferase activity” value does the source give for `CCOC(=O)C(=Cc1ccccc1OC)C(=O)OCC` here?
A: The value was -29 ± 6.1.

Q: Which “CD40L-induced NF-kB luciferase activity” value does the source give for `COC(=O)c1ccc(COc2ccc3c(C)c(C)c(=O)oc3c2C)o1` here?
A: Its value is -0.554 ± 5.

Q: How did the “CD40L-induced NF-kB luciferase activity” value turn out when `O=C(Nc1ccc(C(=O)NC2CCCCC2)cc1)c1cccnc1` was run?
A: Its value is 0.625 ± 0.58.

Q: For `CCOCC(=O)Nc1nc2ccccc2s1`, which “CD40L-induced NF-kB luciferase activity” value is on record?
A: The value was 50.7 ± 10.

Q: Which “CD40L-induced NF-kB luciferase activity” value does the source give for `CCOC(=O)C(=O)N1CCN(c2ccccc2OC)CC1` here?
A: Its value is -1.99 ± 1.9.

Q: Which “CD40L-induced NF-kB luciferase activity” value does the source give for `c1ccc(Cn2nnc3cnccc32)cc1` here?
A: Its value is 3.11 ± 1.1.

Q: How did the “CD40L-induced NF-kB luciferase activity” value turn out when `O=C1[C@@H]2CSCN2C(=O)CN1Cc1ccc(F)cc1` was run?
A: The value was -0.473 ± 5.9.

Q: For `COc1ccc(/C=C/C(=O)NC(=S)NN2CCCCC2c2cccnc2)cc1` (stereo not given), which “CD40L-induced NF-kB luciferase activity” value is on record?
A: The value was 1.59 ± 3.4.

Q: For `COc1ccc(C(=O)Nc2cccc3cccnc23)cc1OC`, which “CD40L-induced NF-kB luciferase activity” value is on record?
A: The value was 19.3 ± 10.

Q: Which “CD40L-induced NF-kB luciferase activity” value does the source give for `O=C(CCCN1C(=O)/C(=C\c2cccc(Br)c2)SC1=S)Nc1cccnc1` here?
A: Its value is -2.47 ± 4.1.

Q: With `CC(=O)OCC(=O)[C@@]12OC(C)(C)O[C@@H]1C[C@H]1[C@@H]3C[C@H](F)C4=CC(=O)C=C[C@]4(C)[C@@]3(F)[C@@H](O)C[C@@]12C` as the molecule, how does the “CD40L-induced NF-kB luciferase activity” value read?
A: The value was -11.4 ± 5.5.

Q: Which “CD40L-induced NF-kB luciferase activity” value does the source give for `Nc1ccn([C@@H]2O[C@H](CO)[C@@H](O)[C@@H]2O)c(=O)n1` here?
A: Its value is -30.5 ± 2.4.

Q: For `C=C1C2(C(=O)Nc3ccc(SC(F)F)cc3)CCC(C2)C1(C)C` (stereo not given), which “CD40L-induced NF-kB luciferase activity” value is on record?
A: Its value is 1.47 ± 2.7.

Q: With `COc1ccc(CCCC(=O)O)c(C)c1` as the molecule, how does the “CD40L-induced NF-kB luciferase activity” value read?
A: The value was 1.85 ± 1.2.

Q: How did the “CD40L-induced NF-kB luciferase activity” value turn out when `CCCCCCCC(=O)OCC(=O)[C@@]1(O)CC[C@H]2[C@@H]3CCC4=CC(=O)CC[C@]4(C)[C@H]3[C@@H](O)C[C@@]21C` was run?
A: The value was -24.2 ± 1.8.

Q: For `Cc1c(OCC(=O)NC(Cc2c[nH]c3ccc(O)cc23)C(=O)O)ccc2c3c(c(=O)oc12)CCC3` (stereo not given), which “CD40L-induced NF-kB luciferase activity” value is on record?
A: Its value is 2.12 ± 6.2.

Q: How did the “CD40L-induced NF-kB luciferase activity” value turn out when `COc1cc(OC)cc(C(C)=O)c1` was run?
A: The value was -2.98 ± 1.2.

Q: For `Fc1ccc(-c2cc(-c3ccccc3)nc(-n3cccn3)n2)cc1`, which “CD40L-induced NF-kB luciferase activity” value is on record?
A: Its value is -4.51 ± 1.4.

Q: `OC(COCc1ccccc1)CN1CCN(Cc2ccc3c(c2)OCO3)CC1` (stereo not given) was tested. Which “CD40L-induced NF-kB luciferase activity” value did it give?
A: The value was -0.97 ± 0.41.

Q: How did the “CD40L-induced NF-kB luciferase activity” value turn out when `O=c1cnn([C@@H]2O[C@H](CO)[C@@H](O)[C@H]2O)c(=O)[nH]1` was run?
A: The value was 10.5 ± 4.8.

Q: `COc1cc2c(cc1OC)C(=S)NC(C)(C)C2` was tested. Which “CD40L-induced NF-kB luciferase activity” value did it give?
A: Its value is -9.01 ± 2.9.

Q: How did the “CD40L-induced NF-kB luciferase activity” value turn out when `COc1ccc(CN2CCC(=O)NC2=O)cc1` was run?
A: The value was 4.64 ± 6.

Q: For `CCc1cc(=O)oc2cc(OCc3nn[nH]n3)ccc12`, which “CD40L-induced NF-kB luciferase activity” value is on record?
A: Its value is -0.362 ± 2.4.

Q: How did the “CD40L-induced NF-kB luciferase activity” value turn out when `CCOc1ccc2[nH]c3c(=O)n(CCc4ccc(OC)cc4)cnc3c2c1` was run?
A: The value was -2.8 ± 3.9.
